Source: PubChem (University of Kansas High Throughput Screening Laboratory)
Pf apPOL block = Pf-apPOL inhibitors, biochemical, fluorescence; Plasmodium falciparum apicoplast DNA polymerase (apPOL); Recombinant Pf-apPOL, molecular beacon fluorescence, 1.5 h; inhibition, % at 10 µM; 210,000 compounds, 0.25% hits; AID 1794808, 2022
mHTT-CaM PPI inh = mutant huntingtin-calmodulin interaction inhibitors – biochemical, AlphaScreen, primary screen; P42858; AID 1671202, 2021; AlphaScreen His-mHTT/GST-CaM binding, luminescence; inhibition, % at 15 µM; 190,000 compounds, 3.6% hits;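 further: 0% = both proteins with DMSO and 100% = one protein alone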
Target sequence (P42858 whole entry, looked up, stated change not applied): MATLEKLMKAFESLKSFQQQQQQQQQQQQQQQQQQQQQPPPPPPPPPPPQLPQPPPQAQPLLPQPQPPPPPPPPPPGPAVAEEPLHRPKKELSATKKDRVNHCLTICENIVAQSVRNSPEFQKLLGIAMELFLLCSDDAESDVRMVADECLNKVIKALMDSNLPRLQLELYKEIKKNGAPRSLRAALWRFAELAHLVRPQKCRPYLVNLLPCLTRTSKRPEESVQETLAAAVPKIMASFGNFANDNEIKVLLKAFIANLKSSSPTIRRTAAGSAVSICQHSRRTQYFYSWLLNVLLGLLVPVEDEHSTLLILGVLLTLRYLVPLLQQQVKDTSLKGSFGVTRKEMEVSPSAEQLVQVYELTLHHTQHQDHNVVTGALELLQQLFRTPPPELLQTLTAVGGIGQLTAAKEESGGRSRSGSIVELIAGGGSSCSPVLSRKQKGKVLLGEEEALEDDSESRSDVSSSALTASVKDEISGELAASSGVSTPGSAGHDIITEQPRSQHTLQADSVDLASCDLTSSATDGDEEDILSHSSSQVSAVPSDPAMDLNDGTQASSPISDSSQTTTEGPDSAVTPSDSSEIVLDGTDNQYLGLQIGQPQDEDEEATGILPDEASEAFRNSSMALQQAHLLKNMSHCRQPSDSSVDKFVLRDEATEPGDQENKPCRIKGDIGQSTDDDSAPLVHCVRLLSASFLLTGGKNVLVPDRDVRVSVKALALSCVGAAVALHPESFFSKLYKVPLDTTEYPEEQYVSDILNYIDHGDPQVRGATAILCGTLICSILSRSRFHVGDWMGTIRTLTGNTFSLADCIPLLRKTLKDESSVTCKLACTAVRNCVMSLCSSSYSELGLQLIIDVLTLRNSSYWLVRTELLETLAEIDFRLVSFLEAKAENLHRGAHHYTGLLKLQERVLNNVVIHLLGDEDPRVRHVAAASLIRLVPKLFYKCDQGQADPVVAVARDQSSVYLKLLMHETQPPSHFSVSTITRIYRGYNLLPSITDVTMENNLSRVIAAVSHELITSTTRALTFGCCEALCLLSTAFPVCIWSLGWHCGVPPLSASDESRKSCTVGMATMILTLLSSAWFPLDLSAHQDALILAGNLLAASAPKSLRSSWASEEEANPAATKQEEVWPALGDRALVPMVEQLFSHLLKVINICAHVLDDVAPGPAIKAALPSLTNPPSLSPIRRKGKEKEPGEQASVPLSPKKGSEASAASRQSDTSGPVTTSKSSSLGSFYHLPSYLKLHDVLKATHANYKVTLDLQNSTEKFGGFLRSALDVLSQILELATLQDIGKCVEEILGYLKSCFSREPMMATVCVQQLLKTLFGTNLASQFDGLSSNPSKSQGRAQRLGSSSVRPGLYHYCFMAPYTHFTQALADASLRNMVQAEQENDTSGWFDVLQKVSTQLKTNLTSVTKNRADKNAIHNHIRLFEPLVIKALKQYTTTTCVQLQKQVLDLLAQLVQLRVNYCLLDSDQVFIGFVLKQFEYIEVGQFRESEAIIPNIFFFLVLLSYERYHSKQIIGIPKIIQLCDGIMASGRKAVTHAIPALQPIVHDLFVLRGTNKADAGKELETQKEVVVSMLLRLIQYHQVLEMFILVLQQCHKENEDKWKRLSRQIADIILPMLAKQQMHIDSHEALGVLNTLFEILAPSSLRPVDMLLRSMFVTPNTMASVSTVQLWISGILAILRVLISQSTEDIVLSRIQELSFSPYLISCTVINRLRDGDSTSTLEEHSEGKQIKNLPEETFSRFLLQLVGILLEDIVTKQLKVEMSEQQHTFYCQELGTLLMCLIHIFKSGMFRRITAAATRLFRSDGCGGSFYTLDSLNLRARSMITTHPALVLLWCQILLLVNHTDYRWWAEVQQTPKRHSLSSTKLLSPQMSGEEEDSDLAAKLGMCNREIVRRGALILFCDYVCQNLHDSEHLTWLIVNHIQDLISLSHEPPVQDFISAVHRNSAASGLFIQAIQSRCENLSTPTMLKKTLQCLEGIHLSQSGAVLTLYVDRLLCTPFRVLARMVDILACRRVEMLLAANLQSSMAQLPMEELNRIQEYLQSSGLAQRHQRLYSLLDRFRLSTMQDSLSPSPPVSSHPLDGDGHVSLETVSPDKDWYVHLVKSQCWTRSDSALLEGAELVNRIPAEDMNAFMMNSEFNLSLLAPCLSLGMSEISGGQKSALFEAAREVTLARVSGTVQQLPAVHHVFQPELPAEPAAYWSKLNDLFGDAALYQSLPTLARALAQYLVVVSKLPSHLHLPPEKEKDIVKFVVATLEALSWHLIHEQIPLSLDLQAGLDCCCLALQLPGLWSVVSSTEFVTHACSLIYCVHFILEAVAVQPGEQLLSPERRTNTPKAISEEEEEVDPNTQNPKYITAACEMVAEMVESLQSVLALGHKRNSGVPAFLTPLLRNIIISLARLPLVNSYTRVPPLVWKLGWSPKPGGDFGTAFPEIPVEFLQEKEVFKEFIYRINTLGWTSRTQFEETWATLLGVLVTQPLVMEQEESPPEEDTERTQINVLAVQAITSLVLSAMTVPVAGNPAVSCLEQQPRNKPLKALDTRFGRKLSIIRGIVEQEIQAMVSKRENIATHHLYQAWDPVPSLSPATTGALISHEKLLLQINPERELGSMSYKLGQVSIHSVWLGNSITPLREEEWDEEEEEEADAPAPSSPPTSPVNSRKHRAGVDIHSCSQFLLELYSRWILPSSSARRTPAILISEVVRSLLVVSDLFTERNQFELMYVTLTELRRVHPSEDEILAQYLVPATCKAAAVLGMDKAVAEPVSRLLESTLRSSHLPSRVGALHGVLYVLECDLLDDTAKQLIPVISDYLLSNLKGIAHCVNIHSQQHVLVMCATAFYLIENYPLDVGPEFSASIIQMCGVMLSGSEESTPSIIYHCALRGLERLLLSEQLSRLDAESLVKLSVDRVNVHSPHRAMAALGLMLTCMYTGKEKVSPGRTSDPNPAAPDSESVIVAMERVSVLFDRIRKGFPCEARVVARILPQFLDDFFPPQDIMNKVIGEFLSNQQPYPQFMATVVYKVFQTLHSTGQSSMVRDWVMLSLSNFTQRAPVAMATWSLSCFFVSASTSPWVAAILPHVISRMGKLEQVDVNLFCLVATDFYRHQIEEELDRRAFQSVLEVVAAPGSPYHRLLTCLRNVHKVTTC
Starred values were filed as active, the others as inactive; x = no result shown; + = active, no number; ! = not confirmed by another sample. Only some compounds are listed: those with a hit (about 3.6% of all), similar ones and a draw of the others. No stated cut-off is given here; in the data, active means inhibition above about 50%; inactive means the rest.

SMILES | Pf apPOL block | mHTT-CaM PPI inh
Cc1ccc(NC(=O)Cc2nc(-c3ccccn3)n[nH]2)cc1 | -6 | 69*
COc1ccc(C(=O)N2CC3CC2CC3NC(=O)c2ccccc2)cc1F (stereo not drawn) | 0 | -4
COC(=O)Nc1ccc(-c2ccc(NC(=O)OC)c(C)c2)cc1C | 2 | -6
S=c1[nH]nc(-c2ccccn2)n1/N=C/C=C/c1ccco1 | x | +
CN(C)C1=C(Nc2cccc(I)c2)C(=O)c2ccccc2C1=O | -4 | 92*
COc1ccc([C@@H]2C[C@H](c3ccccc3)Oc3cc4c(cc32)OCO4)cc1 | 0 | 60*!
CCOc1ccc(-c2c(C#N)c(N)nc(SCC(=O)c3ccc(C)cc3)c2C#N)cc1 | 6 | -5
CC(=O)N1C(=O)/C(=C2/SC(=Nc3ccc(Br)cc3)NC2=O)c2ccccc21 | -10 | -4
O=C1OC(c2ccccc2Br)=N/C1=C\c1ccc(Cl)cc1 | -3 | 0
O=C(c1cc2ccccc2[nH]1)N1CCCC(c2nnc(C(F)(F)F)o2)C1 (stereo not drawn) | -3 | -14
OC12OC34CCCCC3CC13CCCC2CC1CCCCC13O4 (stereo not drawn) | -3 | -4
COc1ccc(Nc2cc(-n3cccn3)ncn2)cc1 | -1 | -3
O=C(Nc1cccc(F)c1)N1CCn2cccc2C1Cc1ccccc1 (stereo not drawn) | -1 | 6
CN(C)CCNC(=O)COc1ccc(C23CC4CC(CC(C4)C2)C3)cc1 | -3 | 95*
COc1ccc(CNCc2ccc(C)cc2C)c(OC)c1 | -2 | -2
CCOc1ccc2c(c1)-c1c(sn(-c3ccc(C(C)C)cc3)c1=S)C(C)(C)N2 | x | 76*
CC1=C(C(=O)Nc2ccc(C)cc2)C2(CCC(C)CC2)OC1=O (stereo not drawn) | 0 | 7
COc1cccc(C2C=C(c3ccc(C)cc3)Nc3ncnn32)c1OC (stereo not drawn) | -2 | 31
Cc1cc2[nH]c(C(=O)Nc3cccc(F)c3C)c(CN3CCOCC3)c2s1 | 11 | 12
CC1CCN(C(=O)CSc2cn(Cc3ccc(F)cc3)c3ccccc23)CC1 | -2 | 83*
CCN(CC)C(=O)CN1C(=O)C(=O)c2cc(Br)ccc21 | x | 97*
Cc1ccc(NS(=O)(=O)c2cc3c(s2)CCN(C(=O)C2CCC2)C3)cc1F | -4 | 26
O=C(NCc1cccnc1)c1ccc(-c2ccc(N3CCCCC3)nc2)cc1 | -4 | 3
COc1cccc(C2N(c3ccccn3)C(=O)C3CCCN32)c1OC (stereo not drawn) | -2 | -3
Cc1cc(COC(=O)C2N3C(=O)[C@@H](NC(=O)COc4ccccc4)[C@H]3SC2(C)C)on1 (stereo partly drawn) | -7 | 8
SMILES | Pf apPOL block | mHTT-CaM PPI inh
O=C1C(N2CCOCC2)=CC(=NS(=O)(=O)c2ccccc2)c2ccccc21 | -6 | 72*
COc1ccc(/C=C2\SC(=N)N(c3nonc3N)C2=O)cc1 | -6 | -1
CC1(C)CC2CC(C)(CN2C(=O)/C(=C/c2ccco2)NC(=O)c2ccc(Cl)cc2)C1 (stereo not drawn) | 0 | 62*
O=C(CN(Cc1ccccc1Cl)S(=O)(=O)c1ccc(Cl)cc1)NCc1cccnc1 | -4 | 14
CN(C)S(=O)(=O)c1ccc(C(=O)NCc2ccc3[nH]c4c(c3c2)CCCC4)cc1 | -6 | 29
CCOc1cc2c(c([N+](=O)[O-])c1)NC(C1CC=CCC1)C1CC=CC21 (stereo not drawn) | 3 | 71*
Cc1cc(NC(=O)CSc2nnc(Cc3c(C)[nH]c(=O)[nH]c3=O)o2)no1 | -2 | -20
COc1ccccc1C1CC(c2ccccc2O)=NC2(CCN(C(C)C)CC2)N1 (stereo not drawn) | -3 | 66*
Fc1cccc(Cc2nc(-c3cccc(-c4ccn[nH]4)c3)no2)c1 | 1 | 11
Cc1n[nH]c(C)c1Sc1ccccc1N=Cc1c(C)[nH]n(-c2ccccc2)c1=O | -4 | 88*
COc1ccc(CNc2ccc3[nH]ncc3c2)cc1C | 12 | 65*
O=c1ccc(-c2ccccc2)nn1CCc1nc(-c2ccc(F)cc2)no1 | -4 | 8
COc1cccc(-c2cc(C3CCN(S(=O)(=O)c4ccc(F)cc4)CC3)[nH]n2)c1 | -3 | -2
O=C(O)c1cc2c3c(c1)C1C=CCC1C(c1ccccc1)N3CC1CC=CC21 (stereo not drawn) | 3 | 94*
O=C(CN1CCC2(CC1)N=C(c1ccc(Cl)cc1)C(=O)N2)Nc1ccc(F)cc1F | -3 | -7
Cc1nc2c(C(=O)NCCc3ccccc3)c[nH]n2c(=O)c1Cc1ccccc1F | -5 | 29
CCC1=NN(C(=O)c2cccc(Cl)c2)C(O)(C(F)(F)F)C1 (stereo not drawn) | 4 | -4
Cc1noc(COC2CCN(C(=O)c3ccc4ncccc4c3)CC2)n1 | -2 | 5
Cc1ccc(F)c(N2CCC(C(=O)NCc3ccc(F)cc3)C2=O)c1 (stereo not drawn) | -2 | -6
Cn1nc(-c2nc(-c3ccccc3)no2)c2c1CCN(S(C)(=O)=O)C2 | -1 | -7
CCn1c(NC(=O)c2ccccc2)nc2ccccc21 | 0 | 53*
CC(CCc1ccccc1)Nc1nc(Cl)nc(NCCN2CCOCC2)n1 (stereo not drawn) | 2 | 62*
Cc1nc(Nc2ccc3c(c2)OCCO3)nc(Nc2ccc3c(c2)OCCO3)c1[N+](=O)[O-] | x | 24
CCCC(C)NC(=O)c1ccc(C)cc1 (stereo not drawn) | -7 | -1
COc1ccc(-c2c3c(=O)n(C)c(=O)n(C)c3cn2-c2ccc(C)cc2C)cc1 | -4 | 15
SMILES | Pf apPOL block | mHTT-CaM PPI inh
CN1CCC(N2CCN(C(=O)c3cc4cn(C5CCCC5)cc4s3)CC2)CC1 | -3 | 30
O=C(NCc1ccccc1)c1cn(-c2cccc(Cl)c2)nn1 | -2 | -6
CC(C)CNC(=O)N1CCC(CCOc2ccncc2)CC1 | -4 | -6
CCOc1ccc(C(=O)Nc2ncc(S(=O)(=O)c3ccc([N+](=O)[O-])cc3)s2)cc1OCC | 2 | 4
CSc1nc2ccccc2n1CC(=O)Nc1cccc([N+](=O)[O-])c1 | -2 | -2
CCOc1ccccc1NC(=O)c1c(NCc2ccncc2)sc2c1CCCC2 | -15 | 53*
CCN(CC)c1ccc(/C=C2/N=C(c3ccc(F)cc3)OC2=O)cc1 | -4 | 1
CCCCC[C@@H](C)N1C[C@H](COCc2ccccc2)Oc2cc(N3CC[C@H](N(C)C)C3)ccc2S1(=O)=O | -19 | 100*
CC1CC(C)CN(S(=O)(=O)N2CCCC(C(=O)O)C2)C1 (stereo not drawn) | 24 | -7
CCc1cccc(NC(=O)c2ccc(-n3cc(CNC(=O)C4CC4)cn3)cc2)c1 | -5 | -4
O=C(Nc1ccc(N2CCOCC2)c(Cl)c1)c1ccccc1 | -156 | -7
CCn1c(C(=O)N(C)Cc2ccccc2)cc2sc(Br)cc21 | -3 | 41
Cc1ccc(-c2ncc3c(=O)n(Cc4cccc(C)c4)c(=O)n(C)c3n2)cc1 | 4 | -15
Cc1ccc(-c2ccc(C(=O)NCc3ccc4c(c3)OCO4)cn2)cc1 | 0 | 0
O=C(c1ccco1)N1CCCC(c2ccnc(Nc3ccccc3)n2)C1 (stereo not drawn) | -4 | 22
CCc1ccc(C2C(C#N)=C(N)N(c3ccc([N+](=O)[O-])cc3)C3=C2C(=O)CC(C)(C)C3)s1 (stereo not drawn) | 1 | 49
CC(C)(C)N=C1Nc2ccccc2NC12CCCN(C(=O)COc1ccc(F)c(F)c1)C2 (stereo not drawn) | 8 | 100*
COc1cc(/C=C2/C(=O)N(c3ccc(C(=O)O)cc3)N=C2C)cc(OC)c1OC | 0 | 1
Cc1ccc2c(c1)N(C(=O)Nc1ccc(C)c(C)c1)CC(C)O2 (stereo not drawn) | -11 | 4
